From ChEMBL document CHEMBL1157539, “Thousands of chemical starting points for antimalarial lead identification” (Nature, 2010) come the findings set out here.

SMILES strings stand for the structures.

Holding throughout (type): functional
Test [1] has as its system Plasmodium falciparum. Kind of test: GSK_TCMDC: Inhibition of Plasmodium falciparum 3D7 in whole red blood cells, using parasite LDH activity as an index of growth. Test compounds present at 2uM.
In test [2] the test system is Plasmodium falciparum. Nature of the test: GSK_TCMDC: Inhibition of Plasmodium falciparum Dd2 in whole red blood cells, using parasite LDH activity as an index of growth. Test compounds present at 2uM.
Another test concerns HepG2. Kind of test: GSK_TCMDC: Percent inhibition of human HepG2 cell line. Test compounds present at 10uM.

As for `CN(C)CCc1coc2ccc(C(=O)Nc3ccc(-c4ccc(O)cc4)cc3)cc12`, the Inhibition with Plasmodium falciparum [1] is on record as 100%; in the test on Plasmodium falciparum [2] it was 40%; with HepG2, 28%.

Take `Cl.Cl.N=C(N)Nc1ccc(Cc2ccc(NC(=N)N)cc2)cc1`: the values for the Inhibition in the test on Plasmodium falciparum [1], in the test with Plasmodium falciparum [2] and with HepG2 were 93%, 94% and 35%, respectively.

As for `COc1ccc(CC(=O)NC(CCCN2CCC3(CC2)OCc2ccccc23)c2ccc(Cl)c(Cl)c2)cc1` (stereo not drawn), the Inhibition in the test on Plasmodium falciparum [1] is given as 83%; in the test with Plasmodium falciparum [2], 53%; with HepG2 it was 40%.

Regarding `Cc1c(Cl)cccc1S(=O)(=O)Nc1ccc(CCN2CCC(N)CC2)cc1.Cl`, the Inhibition in the test with Plasmodium falciparum [1] was 90%; in the test with Plasmodium falciparum [2], 4%; in the test on HepG2, 23%.

With `COc1ccc2nccc([C@@H](O)CN3CCC(NC(=O)/C=C/c4cccc(NC(C)=O)c4)CC3)c2c1`, the Inhibition turned out to be 90% in the test with Plasmodium falciparum [1], 60% in the test on Plasmodium falciparum [2] and 5% with HepG2.

As to `Cl.Oc1ccc(-c2cc(COc3ccccc3C(F)(F)F)c(C3=CCNCC3)cc2COc2ccccc2C(F)(F)F)cc1`, the results for the Inhibition in the test with Plasmodium falciparum [1], in the test with Plasmodium falciparum [2] and with HepG2 were 100%, 62% and 18%, respectively.

For `COc1cc(CNCCCNc2cc(=O)c3ccccc3[nH]2)c2c(c1)C(C)CN2C(=O)OC(C)(C)C` (stereo not drawn), the Inhibition in the test on Plasmodium falciparum [1] was 96%; in the test on Plasmodium falciparum [2], 87%; in the test with HepG2 it was 0%.

For `Cl.c1ccc2cc(CNCCCN3CCN(CCCNCc4ccc5ccccc5c4)CC3)ccc2c1`, the figures for the Inhibition with Plasmodium falciparum [1], in the test on Plasmodium falciparum [2] and in the test with HepG2 were 100%, 65% and 60%, respectively.

With `O=C(CCc1c[nH]cn1)Nc1ccc(-c2cccc(-c3nc4ccccc4[nH]3)c2)cc1`, the Inhibition with Plasmodium falciparum [1] came to 100%; in the test with Plasmodium falciparum [2], 42%; with HepG2, 12%.

For the molecule `COc1ccccc1NC(=O)NC1CCN(CCCCCNC(=O)/C=C/c2ccc(Cl)c(Cl)c2)CC1`, the figures for the Inhibition in the test with Plasmodium falciparum [1], in the test with Plasmodium falciparum [2] and in the test on HepG2 were 100%, 15% and 4%, respectively.

For the molecule `COc1cc(C(=O)N2C(c3nccs3)C(C(=O)N(OC)C(C)c3ccccc3)CC2(CC(C)C)C(=O)OC(C)(C)C)ccc1C(C)(C)C` (stereo not drawn), the Inhibition in the test on Plasmodium falciparum [1] stood at 92%; with Plasmodium falciparum [2], 92%; with HepG2, 12%.

In general, Inhibition refers to the drop in the measured response relative to a control, in per cent.
